BLM helicase inh: blocks DNA unwinding by human BLM helicase. P54132. recombinant BLM DNA unwinding, fluorescence dequenching. Potency, µM (titrated, usually from 56.1 µM), inactives show at the top dose activity change, negative = inhibition, usual class: inhibitors. 350,000 tested, 0.2% active. AID 2528;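 also: plate controls were vehicle for no effect and no enzyme for full effect; nearly all actives have a fitted effect of over 35% in size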
FEN1 inh: blocks human flap endonuclease 1 | Potency, µM (top dose mostly 114 µM), for inactives: top-dose activity change, negative = inhibition, most hits filed as inhibitors | 390,000 tested, 0.35% active | P39748 | Recombinant FEN1 flap cleavage, fluorescence, 15 min | AID 588795; also: nearly all actives have a fitted effect of over 65% in size
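With each library titrated from low to high concentration, compounds met 10 nM FEN1 for 15 min at room temperature before 50 nM substrate was added; readings at 0 and 15 min fed four-parameter Hill curve fits.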
WRN inhibitor: blocks human WRN helicase. Q14191. WRN helicase unwinding, fluorescent forked duplex, kinetic. Potency, µM (doses to about 114 µM), for the others: at the top dose activity change, negative = inhibition, actives largely listed as inhibitors. 360,000 tested, 0.46% active. AID 651768; also: nearly all actives have a fitted effect of over 55% in size
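WRN at 20 nM final was preincubated with compound for 15 min at room temperature; reaction started with 100 nM forked duplex oligonucleotide carrying fluorophore and quencher plus 2 mM ATP (final). Unwinding followed kinetically by red fluorescence (ex 525/em 598 nm).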
RECQ1 helicase: blocks DNA unwinding by human RECQ1 | P46063 | RECQ1 DNA unwinding, red fluorescence kinetic read | Potency, µM (titrated, usually from 57.3 µM), for the others: at the top dose activity, negative = inhibition, usual class: inhibitors | 240,000 tested, 0.54% active;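 also: plate controls were vehicle for no effect and no enzyme for full effect; nearly all actives have a fitted effect of over 30% in size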
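50 nM RECQ1T1 preincubated 15 min with compound in Tris pH 8.0 buffer with MgCl2, DTT, Tween-20 and 2.5 ug/ml poly(dI-dC); started with 200 nM TAMRA/BHQ-2 forked duplex and 2 mM ATP. Unwinding read as fluorescence (525/598 nm), two reads 2 h apart.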
APEX1 inh: inhibitors of human APE1 endonuclease; recombinant APE1, TAMRA/BHQ-2 abasic DNA cleavage fluorescence; AID 2517; Potency, µM (doses to about 65.8 µM), without a hit: at the highest dose activity change, negative = inhibition, actives largely listed as inhibitors; 350,000 tested, 0.35% active; P27695;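 also: plate controls were vehicle for no effect and reference inhibitor for full effect; nearly all actives have a fitted effect of over 55% in size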
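Incision of a quenched TAMRA/BHQ-2 THF abasic-site duplex (50 nM) by 0.75 nM APE1, after 15 min compound preincubation, measured as fluorescence increase over three 60 s reads. Values normalized to buffer, DMSO and NSC13755 control wells.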
* hit, by the source's call; [ ] = dose if it differs, or a comment. Compounds with a hit are over-represented: about 0.87% of the library has one in this group of screens. Calls follow the shape of the dose curve; as a rule, active = well fitted curve in the direction sought with a large enough effect; inconclusive = small, poorly fitted or top-dose-only effect, or another doubt; inactive = no such curve, though single readings can be large; an effect the other way counts as inactive or inconclusive. Unless noted, % is scaled to controls: 0 for no effect and ±100 for the full control effect; potency is read from the fitted curve at half-maximal effect.

How did CCC(C)NC(=O)C1CCN(C(=O)c2ccc(-n3ccc4ccccc43)s2)CC1 (centres undefined) do in these assays?
BLM helicase inh: -2%; FEN1 inh: -1%

What do the screens show for `CSC1=NSC2=NC(=O)/C(=C\c3coc4ccccc4c3=O)C(=N)N12`?
BLM helicase inh: -12%; FEN1 inh: 79µM*; WRN inhibitor: 56µM*; RECQ1 helicase: -3%; APEX1 inh: -10%

Results for CSc1ccc(CNC(=O)CN2C(=O)C3CCCCN3c3ccc(C(=O)N4CCCC4)cc32)cc1 (centres undefined) ?
BLM helicase inh: 2%; FEN1 inh: -1%

What do the screens show for `COc1ccc(Cc2nc(C(=O)Nc3ccc(Cl)cc3)cs2)cc1`?
BLM helicase inh: -7%; FEN1 inh: -19%; WRN inhibitor: -10%; RECQ1 helicase: -10%; APEX1 inh: -2%

What do the screens show for `O=S(=O)(NCc1ccccc1)c1ccc(Cl)cc1`?
BLM helicase inh: -4%; FEN1 inh: 0%; WRN inhibitor: -2%; RECQ1 helicase: -12%; APEX1 inh: 3%

How did CN1/C(=C\C=O)C(C)(C)c2ccccc21 do in these assays?
BLM helicase inh: 4%; FEN1 inh: -3%; WRN inhibitor: 0%; RECQ1 helicase: -7%; APEX1 inh: -3%

How did CNc1cc(OC)c(C(=O)N[C@H]2CCN(Cc3ccccc3)[C@H]2C)cc1Cl do in these assays?
APEX1 inh: -5%

Results for CC[N+]1(C)CCC(O)(c2ccc(OC)cc2)C(C(=O)c2ccc(OC)cc2)C1 (centres undefined) ?
FEN1 inh: 4%; WRN inhibitor: 10µM*

Results for O=C(CCCCCNC(=O)c1ccccc1Br)N=Nc1c(O)[nH]c2ccccc12 ?
BLM helicase inh: -4%; FEN1 inh: -14%; WRN inhibitor: -18%[57.1 µM]; RECQ1 helicase: inactive; APEX1 inh: 25µM*

What do the screens show for `Cn1cnnc1SCC(=O)Nc1ncc([N+](=O)[O-])s1`?
FEN1 inh: inconclusive; WRN inhibitor: 40µM*; APEX1 inh: 8.4µM*

What do the screens show for `O=C(O)CCc1c2ccc(=O)c(O)c-2oc2c(O)c(O)ccc12`?
FEN1 inh: 1.4µM*

Results for Cc1cc(=O)n(CC(=O)NC(C)c2ccccc2)c2c1c(C)nn2C (centres undefined) ?
BLM helicase inh: -6%; FEN1 inh: 0%

How did Cc1cc(C)cc(-n2cnc3cc(C(=O)NCCc4ccccc4)ccc32)c1 do in these assays?
BLM helicase inh: -5%; FEN1 inh: -14%

How did O=C(O)c1cccc(-n2cccc2/C=C2/SC(=O)N(CC(=O)N3CCCC3)C2=O)c1 do in these assays?
BLM helicase inh: -7%; FEN1 inh: 1%; WRN inhibitor: 56µM*; APEX1 inh: 13µM*

How did CCOC(=O)CCSCC(=O)Nc1nnc(C)s1 do in these assays?
BLM helicase inh: -3%; FEN1 inh: -12%; WRN inhibitor: -2%; RECQ1 helicase: -6%; APEX1 inh: -1%

Results for CSc1nc(N(CCO)CCO)c2sc3nc(-c4ccco4)c4c(c3c2n1)CCC4 ?
BLM helicase inh: 1%; FEN1 inh: inconclusive; WRN inhibitor: 13µM*; RECQ1 helicase: -2%; APEX1 inh: 22%

Results for CN(C)c1ccc(C(=C2C=CC(=[N+](C)C)C=C2)c2c(O)c(S(=O)(=O)[O-])cc3cc(S(=O)(=O)O)ccc23)cc1 ?
BLM helicase inh: -16%; FEN1 inh: 45µM*

Results for Cc1ccc(C)c(-n2nnc(-c3nc(-c4ccccc4C)no3)c2C)c1 ?
BLM helicase inh: -7%; FEN1 inh: -7%

How did C=CCn1c(SCC(=O)NCC2CCCO2)nc2scc(-c3ccc(OC)cc3)c2c1=O (centres undefined) do in these assays?
BLM helicase inh: -4%; FEN1 inh: 2%; WRN inhibitor: -28%; APEX1 inh: 8%

How did O=C1C(O)=C(O)C(=O)C(O)=C1O do in these assays?
BLM helicase inh: inconclusive; RECQ1 helicase: -17%; APEX1 inh: 10µM*

How did O=C1C=CC(=O)N1N(c1ccccc1)c1ccccc1 do in these assays?
BLM helicase inh: -4%; FEN1 inh: -14%; WRN inhibitor: 35µM*; RECQ1 helicase: -3%; APEX1 inh: -5%

What do the screens show for `COc1cc2c(NC3CCN(C)CC3)nc(N3CCCN(C)CC3)nc2cc1OCCOCCN1CCCC1`?
FEN1 inh: 20µM*

How did O=C(CSc1ccsc1[N+](=O)[O-])Nc1cc(F)ccc1F do in these assays?
BLM helicase inh: inconclusive; FEN1 inh: inconclusive; WRN inhibitor: inconclusive; RECQ1 helicase: -4%; APEX1 inh: 1%

Results for Cc1sc2cc3c(c(C(=O)c4ccccc4)[n+]2c1C)-c1cccc2cccc-3c12 ?
BLM helicase inh: 105%; FEN1 inh: 40µM*; WRN inhibitor: -14%[11.6 µM]; RECQ1 helicase: -10%; APEX1 inh: -15%

Results for COC(=O)c1ccc(/C(O)=C(\C#N)c2nc3ccccc3s2)cc1 ?
BLM helicase inh: -3%; FEN1 inh: -3%; WRN inhibitor: -10%; RECQ1 helicase: -2%; APEX1 inh: -11%

What do the screens show for `COc1ccc(OC)c(-n2c(N)c(C(=O)NCC3CCCO3)c3nc4ccccc4nc32)c1` (centres undefined)?
BLM helicase inh: -5%; FEN1 inh: -23%; WRN inhibitor: -10%; RECQ1 helicase: -1%; APEX1 inh: -5%

What do the screens show for `COC1=C(Br)C(=O)c2nc(C)ccc2C1=O`?
WRN inhibitor: 50µM*

What do the screens show for `c1cn(-c2cc(-c3ccc4c(c3)OCO4)ncn2)cn1`?
BLM helicase inh: -2%; RECQ1 helicase: -8%; APEX1 inh: 8.9µM*

How did Cc1ccccc1C(=O)Nc1cccc(C(=O)Nc2ccccc2C(=O)O)c1 do in these assays?
BLM helicase inh: -4%; FEN1 inh: -1%; WRN inhibitor: -12%; APEX1 inh: 24%

Results for Cc1ccccc1NC1=C/C(=N\S(=O)(=O)c2cccs2)c2ccccc2C1=O ?
BLM helicase inh: 20µM*; FEN1 inh: -3%; WRN inhibitor: -12%[57.1 µM]; RECQ1 helicase: -4%; APEX1 inh: -8%

How did COc1cc2sc3cc(NCC[C@@H]4CCCN4C)ccc3c(=O)c2cc1OC do in these assays?
FEN1 inh: 22µM*; WRN inhibitor: inconclusive; APEX1 inh: inconclusive

Results for COCCCn1c(=NC(=O)c2ccccc2)c(C#N)cc2c(=O)n3cccc(C)c3nc21 ?
BLM helicase inh: -7%; FEN1 inh: -2%; WRN inhibitor: -26%; RECQ1 helicase: 6%; APEX1 inh: -4%

What do the screens show for `CCOC(=O)c1ccc(N=c2ssnc2Cl)cc1`?
BLM helicase inh: -6%; FEN1 inh: inconclusive; WRN inhibitor: 22µM*; RECQ1 helicase: inactive; APEX1 inh: -10%

Screening data from PubChem.
